# Bioassay records deposited in PubChem by National Center for Advancing Translational Sciences (NCATS).
# Most compounds without a hit are left out; they make up all but 11% or so of the library.
# AMA1 RON2 block: AMA1-RON2 (P. falciparum) interaction inhibition; Potency, µM (titrated, usually from 58.2 µM), without a hit: top-dose activity change, negative = inhibition, most hits filed as inhibitors; 360,000 tested, 0.2% active; AlphaScreen AMA1-biotinylated RON2 peptide binding;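 also: 0% = vehicle wells and -100% = peptide control; nearly all actives have a fitted effect of over 45% in size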
#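 AMA1 (3D7) with his tag at 25 nM final met compounds first, then biotinylated RON2 peptide at 25 nM; detection used donor plus acceptor beads, 10 µg/mL apiece, read by AlphaScreen after 30 min at room temperature.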
# Pf growth 96h: inhibits malaria parasite growth, 96 h. P. falciparum luciferase reporter growth, 96 h. Potency, µM (highest dose often 28.7 µM), for the others: at the top dose activity change, negative = inhibition, most hits filed as inhibitors. 320,000 tested, 6.9% active. AID 504834
#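 Readout is luminescence from an integrated firefly luciferase in P. falciparum. Red cells, 2% hematocrit and 0.05% parasitemia final, were cultured with compound through two parasite generations (96 hours) at 37 C, 5% CO2.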
# Pf growth 48h: inhibits P. falciparum growth in the first generation, 48 h | P. falciparum luciferase growth in erythrocytes, 48 h | Potency, µM (top dose mostly 28.7 µM), inactives show at the top dose activity change, negative = inhibition, hits mostly inhibitors | 310,000 tested, 5.9% active | AID 504832
#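 Parasite viability was followed by luminescence of a genomically integrated firefly luciferase. Cultures held 0.1% parasitemia at 2% hematocrit (final), incubated under 5% CO2 at 37 C.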
# HCV inhibitor: inhibitors of hepatitis C virus infection | AID 651820 | 340,000 tested, 3.4% active | Huh7.5.1 HCVcc-Cre infection, luciferase reporter, 44 h | Potency, µM (top dose mostly 41.8 µM), for the others: at the highest dose activity change, negative = inhibition, most hits filed as inhibitors
#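 Compounds are dispensed onto cells plated 4 h earlier at 1,000 per well, with HCVcc-Cre virus (about 0.5 moi) added next. Following 44 h of culture, luminescent signal is measured for 15 sec after 15 min with substrate at room temperature.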
# * hit, by the source's call; ? = inconclusive; . = no result shown; [ ] = dose if it differs, or a comment. Calls follow the shape of the dose curve; as a rule, active = well fitted curve in the direction sought with a large enough effect; inconclusive = small, poorly fitted or top-dose-only effect, or another doubt; inactive = no such curve, though single readings can be large; an effect the other way counts as inactive or inconclusive. Unless noted, % is scaled to controls: 0 for no effect and ±100 for the full control effect; potency is read from the fitted curve at half-maximal effect.
SMILES,AMA1 RON2 block,Pf growth 96h,Pf growth 48h,HCV inhibitor
CC(=O)N1c2ccc(S(=O)(=O)N3CCC(C(=O)N4CCN(c5ccccc5F)CC4)CC3)cc2CC1C (stereo unspecified),18%,?,?,?
CN(C)CCCNc1c2c(nc3cc(-c4cccc(F)c4)nn13)CCC2,9%,-6%,7%,4%
CCCCn1nc(C(=O)Nc2nc3c(s2)CCCC3)c2ccccc2c1=O,-4%,6.6µM*,?,?
CCOC(=O)c1c(S(=O)(=O)NCc2ccc(C)o2)c(C)n(C)c1C,6%,42%,-5%,13%
O=C(NC1CCCC1)C(C1CC1)n1c(-c2ccccn2)nc2ccccc21 (stereo unspecified),5%,.,.,.
CN(C)S(=O)(=O)c1cccc(NC(=O)c2ccc(Sc3nncn3C)c([N+](=O)[O-])c2)c1,-2%,?,?,?
COc1ccc(-c2sc(Nc3ccccc3)n[n+]2-c2ccc(F)cc2)cc1Br,-8%,7.4µM*,?,-9%
COCCNC(=O)c1ccc(CN2CCC(Cc3ccccc3)CC2)cc1,0%,?,-12%,-24%
CC/S(=N\S(=O)(=O)c1ccc(C)cc1)c1ccccc1 (stereo unspecified),-6%,0%,17%,7%
COc1cc(-c2nc(-c3ccccc3)c(-c3cc([N+](=O)[O-])ccc3C)[nH]2)cc(OC)c1OC,-28%,?,2.6µM*,13µM*
COc1ccc(S(=O)(=O)N2CCc3ccccc32)cc1C(=O)O,11%,91%,1%,2%
O=C(CCS(=O)(=O)Cc1ccc(Cl)cc1)NCCc1ccccc1,-15%,6%,48%,4%
COc1ccc(NS(=O)(=O)c2ccc(F)c(Cl)c2)cn1,21%,44%,46%,14%
CCCCc1nnc(NC(=O)c2ccccc2OCc2c(C)noc2C)s1,0%,0.93µM*,9.3µM*,1%
Cc1cc(C)c(NC(=O)CSc2nncn2-c2cccnc2)c(C)c1,-1%,12µM*,-1%,14%
COc1ccc(NC(=O)CSCC(=O)N(C)Cc2ccc3c(c2)OCCO3)cc1,-4%[11.6 µM],?,?,?
Cn1nc(-c2ccc(C(=O)NC3CCCCC3)cc2)c2ccccc2c1=O,-3%,2%,5.2µM*,-5%
COc1cc(Cl)ccc1NC(=O)COc1ccccc1C(=O)N1CCN(c2ccc(O)cc2)CC1,-7%,?,5.9µM*,-9%
CCSC1=NCCN1C(=O)c1ccc(S(=O)(=O)N(C)C)cc1,12%,-9%,3%,4%
COc1ccc(C2=CC(=O)OC3(CCCCC3)O2)cc1,-6%,?,4.1µM*,-30%
Cc1cc(O)c(C(C)C)cc1NC(=O)Nc1ccc([N+](=O)[O-])cc1,-4%,.,.,?
CCN1C(=O)[C@H]2[C@@H](c3ccc(-c4ccc(Cl)c(Cl)c4)c(OC)c3)N[C@@](C)(C(=O)OC)[C@H]2C1=O,-1%,0.93µM*,2.1µM*,-18%
CC(Oc1ccc(Cl)cc1)C(=O)Nc1cccc(S(=O)(=O)N2CCOCC2)c1 (stereo unspecified),-7%,10µM*,?,?
CCN(CC)Cc1cc2[nH]c3c4ccc(Cl)cc4ncc3c2cc1OC,-11%,0.093µM*,0.074µM*,?
CC(C)CC(=O)N1CCN(S(=O)(=O)c2ccc(C3CCCCC3)cc2)CC1,-6%,5%,?,11µM*
SMILES,AMA1 RON2 block,Pf growth 96h,Pf growth 48h,HCV inhibitor
O=C1C(Nc2ccccc2)=C(N2CCCCC2)C(=O)c2ccccc21,0%,34%,0.47µM*,10µM*
CC(=O)c1ccc(S(=O)(=O)N2CCN(C(=O)c3ccc(-n4cncn4)c([N+](=O)[O-])c3)CC2)cc1,-9%,?,-3%,7%
CCN(CC)S(=O)(=O)c1ccc(/C=C/C(=O)Nc2cccc(F)c2)cc1,13%,2.9µM*,?,13µM*
Cc1ccc2[nH]cc(C(=O)CCl)c2c1,0%,-24%,?,25µM*
C[C@@H]1CN([C@@H](C)CO)C(=O)c2cc(-c3cccnc3)cnc2O[C@H]1CN(C)C(=O)c1cccc(F)c1,1%,.,.,.
O=C(NNC(=O)c1csc(N2CCOCC2)n1)c1ccc(Cl)nc1,47%,?,?,16%
COc1cc(-c2nnc(SCc3c(F)cccc3Cl)o2)cc(OC)c1OC,11%,.,?,35µM*
Cc1nc2cc(N3CCN(C)CC3)c(NC(=O)Cc3ccccc3)cc2c(=O)n1Cc1ccccc1,-4%,-7%,10µM*,-27%
CC1(C)Cc2c(c(N3CCOCC3)nc3sc4c(NCCN)ncnc4c23)CO1,-4%,.,.,7.1µM*
CC1COCC(C)N1C(=O)c1cccnc1 (stereo unspecified),9%,.,.,.
CCN(C[C@H]1N[C@@](CC)(C(=O)OC)[C@H]2C(=O)N(Cc3ccccc3)C(=O)[C@@H]12)C(=O)NC(C)C,6%,.,.,6.3µM*
CCN(CC)S(=O)(=O)c1cccc(C(=O)Nc2cc(C)on2)c1,6%,?,?,-15%
Cc1nc2c(sc3nc4c(cc32)COC(C)(C)C4)c(=O)n1CC(=O)NCc1ccco1,-1%,?,125%,-3%
CSc1cccc(NC(=O)C2CCN(S(=O)(=O)c3ccc(F)cc3)CC2)c1,-8%,?,?,11µM*
COc1cccc(Nc2nc(NCCO)c3ccccc3n2)c1,-18%,-11%,.,-11%
COc1ccccc1NC(=O)N(C)C[C@@H]1OCc2cnnn2CCCC(=O)N([C@H](C)CO)C[C@H]1C,-7%,.,.,.
COc1ccc(C(=O)CCC(=O)Nc2cccnc2)cc1,13%,16%,4%,11%
CSCC[C@H](NC(=O)c1ccc(Cl)c(S(=O)(=O)N2CCCC2)c1)c1nc2ccccc2[nH]1,-6%,10µM*,12µM*,-10%
O=[N+]([O-])c1ccc(Sc2ncc3ccccn23)nc1,-1%,9.3µM*,?,-3%
CCCc1ccc(NC(C)C(=O)Nc2ccc(S(=O)(=O)N3CCOCC3)cc2)cc1 (stereo unspecified),-18%,5.2µM*,?,?
CC(C)C(NC(=O)C(c1ccccc1)c1ccccc1)c1nc2ccccc2[nH]1 (stereo unspecified),7%,.,9.3µM*,12%
CCN(CC)c1ccc(NC(=O)c2ccccc2)cc1S(=O)(=O)Nc1ccccc1OC,-14%,?,1.5µM*,?
N#Cc1cc(C(=O)c2cc(Br)ccc2O)cn(C2CCCCC2)c1=O,-5%,1µM*,1.5µM*,11µM*
Cc1ccc(OCC(=O)Nc2ccc([N+](=O)[O-])cc2)cc1,10%,243%,6%,8%
